MLL CXXC-DNA inh: qHTS Fluorescence Polarization Assay for Inhibitors of MLL CXXC domain - DNA interaction | Histone-lysine N-methyltransferase 2A (Homo sapiens), Q03164 | MLL-CXXC / FITC-HOXA9 DNA fluorescence polarization | Potency, µM (series often up to 115 µM), for the others: top-dose activity change, negative = inhibition, hits mostly inhibitors | hit rate 0.037% among 290,000 | AID 2662, 2010; active = well fitted inhibition curve with a large enough effect in the polarisation, with a control signal flat, not every such curve was filed as active; inconclusive = small, poorly fitted or top-dose-only effect, or effect the other way, or a change in a side signal; inactive = no such curve, though single readings can be large or run the other way; the % refers to the polarisation; note: potency is the fitted concentration of half-maximal effect
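Fluorescence polarization: 7 uM MLL-CXXC (stock) preincubated 5 min with compounds, then 50 nM fluorescein-HOX-A9 DNA (stock) added; 30 min ambient. Buffer 50 mM Tris-HCl pH 7.5, 50 mM NaCl, 1 mM DTT, 0.05% BSA.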
Menin-MLL TR inh: qHTS Assay for Inhibitors Targeting the Menin-MLL Interaction in MLL Related Leukemias: Competition With Texas Red Labeled MLL-derived Mutant Peptide; O00255; Menin + Texas Red MLL mutant peptide, fluorescence polarization; hit rate 0.23% among 270,000; Potency, µM (titrated, usually from 61.6 µM), without a hit: at the highest dose FP activity change, negative = inhibition, actives largely listed as inhibitors; active = well fitted inhibition curve with a large enough effect in the polarisation, with a control signal flat, not every such curve was filed as active; inconclusive = small, poorly fitted or top-dose-only effect, or effect the other way, or a change in a side signal; inactive = no such curve, though single readings can be large or run the other way; the % refers to the polarisation; note: potency is the fitted concentration of half-maximal effect; % of control where 0% means no effect
KCNH2 3.1 inh: qHTS for Inhibitors of KCHN2 3.1: Mutant qHTS | U2OS KCNH2 3.1, thallium flux FluxOr; hits give low values | activity change, % (tested at about 1.8 µM) | hit rate 0.95% among 340,000 | Potassium voltage-gated channel subfamily H member 2, brain isoform KCNH2 3.1 (human);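 active = maximum activity change below -70%; inconclusive = maximum activity change from -70% to -50%; inactive = maximum activity change above -50%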;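 note: thallium influx rate constant from kinetic fluorescence after stimulation buffer; % is set by controls: 0 for no effect and ±100 for the full control effect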
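Virally transduced U2OS (3.1 isoform, 4 h infection in dark at RT) → overnight 37 C → FluxOr + Red40 in HBSS/HEPES, 45 min → stimulation buffer, 2 min kinetic read → rate constant vs DMSO controls.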
hERG WT inh: qHTS for Inhibitors of KCHN2 3.1: Wildtype qHTS | U2OS, BacMam KCNH2, thallium flux FluxOr; hits give low values | hit rate 0.37% among 340,000 | Voltage-gated inwardly rectifying potassium channel KCNH2 (Homo sapiens), Q12809 | activity change, % at 1.84 µM;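 active = maximum activity change below -70%; inconclusive = maximum activity change between -70% and -50%; inactive = maximum activity change above -50%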; note: % is set by controls: 0 for no effect and ±100 for the full control effect
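U2OS cells were transduced with wild-type KCNH2 virus (2.03 x 10^8 / mL) for 4 h at room temperature, then cultured overnight at 37 C. Thallium flux was read with FluxOr dye. Rate constants were normalized to DMSO controls.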
Menin-MLL FL inh: qHTS Assay for Inhibitors Targeting the Menin-MLL Interaction in MLL Related Leukemias: Competition With Fluorescein Labeled MLL-derived Peptide; Fluorescence polarization, fluorescein-MLL peptide displacement from menin; FP activity change, % at 61.4 µM; 290,000 tested, under 10 active; active = well fitted curve in the direction sought with a large enough effect in the polarisation, not every such curve was filed as active; inconclusive = small, poorly fitted or top-dose-only effect, or effect the other way, or a change in a side signal; inactive = no such curve, though single readings can be large or run the other way; the % refers to the polarisation; note: % of control where 0% means no effect
An asterisk follows results filed as active; ? = inconclusive; . = no result given; [ ] = another dose, or the depositor's remark. Rows were chosen to be rich in hits. Some 1.1% of all compounds tested hit in one or more screens of this group.

SMILES	MLL CXXC-DNA inh	Menin-MLL TR inh	KCNH2 3.1 inh	hERG WT inh	Menin-MLL FL inh
COc1ccc(C(=O)C2CCCN(Cc3cccn3-c3ccc(Cl)cn3)C2)c(OC)c1 (stereo not drawn)	10%	?	-73*	-30	4
O=C(CNCC1CCCO1)Nc1ccc(N2CCCCCC2)cc1 (stereo not drawn)	8%	14µM*	-1	18	2
O=C(CN(Cc1ccco1)C(=O)CCC(=O)Nc1ccccn1)NCc1ccccc1	23%	13%	4	4	-2
O=C(Nc1cccc(S(=O)(=O)N2CCCCCC2)c1)c1ccc2c(c1)OCO2	-2%	5%	-84*	-24	1
COc1cc(OC)c(S(=O)(=O)Nc2ccc(C(=O)O)cc2)cc1S(=O)(=O)Nc1ccc(C(=O)O)cc1	-3%	-4%	15	2	0
COc1cc2c(cc1OC)CN(CC(=O)Nc1ccccc1C(=O)NC1CC1)CC2	.	.	-6	19	.
CC(C)Oc1ccc(S(=O)(=O)N2CCOCC2)cc1NC(=O)c1ccc(Cl)c(S(=O)(=O)N2CCOCC2)c1	.	.	-4	21	.
O=C(c1ncc[nH]1)c1cccs1	10%	.	2	-7	3
O=C(COC(=O)c1cncc(Br)c1)NCC1CCCO1 (stereo not drawn)	-13%	-8%	-4	-3	-1
CCc1ccc(C(=O)c2cnc3ccc(OC)cc3c2N2CCN(CC)CC2)cc1	-10%	-3%	-20	5	1
Cc1cccn2c(NCc3ccc4c(c3)OCO4)c(-c3ccc(O)cc3)nc12	-2%	-12%	-94*	8	2
CCOc1cc(C)ccc1OCc1nnc(SCC(=O)c2cccc([N+](=O)[O-])c2)n1C	0%	?	-9	29	1
CCOc1ccc(NC(=O)CN(C)C(=O)C2CCN(C(=O)Nc3ccccc3)CC2)cc1OCC	.	.	14	3	.
CC(C)CC(=O)NNC(=O)c1ccc(Cl)cc1	2%	15%	55	-74*	2
COc1ccc(-n2nc3cc(C)c(NC(=S)NC(=O)c4ccccc4C)cc3n2)cc1	3%	22µM*	1	-7	2
CCn1nc(C)c(CN2CCC(n3nccc3NC(=O)c3ccccc3OC)CC2)c1C	0%	-14%	-15	25	0
Cc1ccccc1OCC(O)CN1CCN(C)CC1 (stereo not drawn)	9%	-2%	0	4	1
COc1ccc(CCNC(=O)c2ccc(CN3CCC(Cc4ccccc4)CC3)cc2)cc1OC	4%	-5%	-93*	-23	0
CCOC(=O)N1CCC(NC(=O)CCC(=O)N2CC(C)Oc3ccccc32)CC1 (stereo not drawn)	10%	-1%	6	-8	0
COc1ccc(Cl)cc1C(=O)Nc1ccccc1N1CCN(C(=O)C(C)C)CC1	7%	-13%	-10	-90*	3
CCOc1ccc(NC(=O)C2CCCN(S(=O)(=O)c3c(C)noc3C)C2)cc1 (stereo not drawn)	37%	16%	11	-18	5
OCC1(CCc2ccccc2)CCN(C/C=C/c2ccccc2)CC1	10%	-2%	-107*	-135*	1
O=C1c2cccc3cccc(c23)C(=O)N1CCO	.	.	-21	1	.
Cc1nc(CNS(=O)(=O)c2cc(F)ccc2F)cs1	-4%	2%	-181*	-8	2
CCCC[C@H]1CCCO[C@@](C(=O)NCc2ccc(C)o2)(C(F)(F)F)C1	.	-20%	.	.	3
SMILES	MLL CXXC-DNA inh	Menin-MLL TR inh	KCNH2 3.1 inh	hERG WT inh	Menin-MLL FL inh
OCCCCNCc1ccc(OCc2ccc(Cl)cc2Cl)cc1	6%	-19%	-44	-17	2
O=C(CCCOc1ccccc1)Nc1cccc(S(=O)(=O)N2CCCCCC2)c1	.	.	7	-6	.
COc1ccc(N2CCN(C(=O)c3cc4cc(Cl)ccc4[nH]3)CC2)cc1	-14%	32µM*	-2	27	-2
CC(=O)OC(C)=O	.	.	3	1	.
Cc1ccc(C(=O)c2c3ccc(C(F)(F)F)cc3[n+]([O-])n2CCC(N)=O)cc1	-2%	-3%	24	1	-1
CCCCCn1c(N2CCN(Cc3ccccc3)CC2)nc2c1c(=O)[nH]c(=O)n2C	0%	2%	-75*	?	0
Cc1ccc2nc(SCC(=O)Nc3nonc3N)[nH]c2c1	-3%	-7%	8	-9	1
COc1ccc(/C=N/NC(=O)c2ccc(Br)cc2)cc1CN1CCOCC1	60%	.	-85*	17	2
COc1ccc(CNC(=O)C2(CC3CC(c4ccccc4)=NO3)CCN(C(=O)Cc3ccc(F)cc3)CC2)cc1 (stereo not drawn)	.	.	-72*	-27	.
O=C(Nc1ccccc1F)C(=Cc1sc(N2CCOCC2)nc1-c1ccccc1)C(=O)Nc1ccccc1F	?	-19%	-77*	-1	?
COc1ccccc1C1Nc2ccccc2NC2=C1C(=O)CC(C)(C)C2 (stereo not drawn)	21%	-7%	-194*	-129*	-1
CC[C@H](C)[C@H](NC(=O)[C@@H]1CCCN1C(=O)[C@H](C)NC(=O)[C@H](CC(N)=O)NC(=O)[C@@H]1CCCN1C(=O)[C@@H]1CCCN1C(=O)[C@H](CCCN=C(N)N)NC(=O)[C@H](Cc1ccc(O)cc1)NC(=O)[C@H](C)NC(=O)[C@@H]1CCCN1C(=O)[C@@H]1CCCN1C(=O)[C@@H](N)[C@@H](C)O)C(=O)N[C@@H](CC(C)C)C(=O)O	.	8%	.	.	-5
O=S(=O)(c1ccc(Cl)cc1)N1CCC(n2cnc3cc(C(F)(F)F)ccc32)CC1	.	.	-83*	-41	.
O=C(COC(=O)CCN1C(=O)C2CC=CCC2C1=O)Nc1ccc([N+](=O)[O-])cc1 (stereo not drawn)	.	.	-9	3	.
OCC1(Cc2ccc(Cl)cc2)CCN(CCCc2ccccc2)CC1	5%	?	-89*	?	-5
Cc1cccc(CN2C(=O)/C(=C\c3ccc(C(=O)NCCN4CCOCC4)cc3)Sc3ccccc32)c1	16%	.	-81*	-5	.
COc1ccc(OCCn2cc(/C=N/NC(=O)c3ccncc3)c3ccccc32)cc1	8%	?	0	2	9
O=C(O)c1cc(O)c2c(c1)[C@@H]([C@H]1c3cc(C(=O)O)cc(O)c3C(=O)c3c(O[C@@H]4O[C@H](CO)[C@@H](O)[C@H](O)[C@H]4O)cccc31)c1cccc(O[C@@H]3O[C@H](CO)[C@@H](O)[C@H](O)[C@H]3O)c1C2=O	.	.	10	-3	.
COc1ccc(C)cc1NC(=O)CCN1CCN(C/C=C/c2ccccc2)CC1	-9%	?	-99*	?	0
COCCN(C/C=C/c1ccccc1)C/C=C/c1ccccc1	8%	?	-79*	29	-10
Cn1cc(Br)c(C(=O)Nc2c(F)c(F)c(F)c(F)c2F)n1	4%	-7%	27	3	1
O=c1cc(-c2ccccc2O)oc2c1ccc1ccccc12	.	-14%[24.8 µM]	.	.	8
Cc1ccc(C(=O)N/C(=C\c2ccc(-c3ccc(Br)cc3)o2)C(=O)NCCCN(C)C)cc1	30%	-5%	-4	-80*	1
CC(=O)c1ccc(S(=O)(=O)N2CCN(c3ccnc4cc(Cl)ccc34)CC2)cc1	.	.	-98*	-123*	.
